PMC7819943, “Rice protein-binding microarrays: a tool to detect cis-acting elements near promoter regions in rice”
Whole data set: some 39,000 sequences, median “fluorescence intensity (a.u.)” near 4,300, cut for the highest 2% near 39,000. The entries come from a sample that favours the highest values as a whole.

Each sequence was assayed against T1, OsSMF1 (Oryza sativa, UniProt Q6ZLB0 1-436) (assay: protein-binding microarray (RPBM); PBS, 2% BSA, 51.3 ng/ul salmon testes DNA, 50 uM zinc acetate, 200 nM TF, 25 C, 1 h; high values mean tight binding). Conditions: protein: recombinant; tags: N-terminal polyhistidine and DsRed monomer fusion (pET32a); chain copies: 2; label: CyDye5-dUTP incorporated in the synthesized complementary strand; 3' TTTTT single-stranded linker to array surface; dsDNA, one strand shown.
T1 sequence: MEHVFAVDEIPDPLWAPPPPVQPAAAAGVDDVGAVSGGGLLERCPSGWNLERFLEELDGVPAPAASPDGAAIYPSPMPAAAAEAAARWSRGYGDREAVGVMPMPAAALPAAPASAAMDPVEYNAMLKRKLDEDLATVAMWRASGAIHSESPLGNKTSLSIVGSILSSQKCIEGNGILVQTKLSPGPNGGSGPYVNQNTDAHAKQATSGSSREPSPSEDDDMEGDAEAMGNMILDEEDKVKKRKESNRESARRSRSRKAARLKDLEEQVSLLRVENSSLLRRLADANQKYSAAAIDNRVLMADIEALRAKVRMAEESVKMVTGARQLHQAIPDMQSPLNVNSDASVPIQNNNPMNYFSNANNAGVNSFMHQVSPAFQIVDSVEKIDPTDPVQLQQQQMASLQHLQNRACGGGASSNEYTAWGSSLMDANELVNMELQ
Outline: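 Using Ni–NTA, transcription factors fused N-terminally to polyhistidine and DsRed were purified after expression in E. coli BL21-CodonPlus. These were incubated at 200 nM with a blocked, double-stranded custom Agilent array for 1 h at 25 °C in a buffer containing 50 µM zinc acetate, and the array was washed. The binding signal is per-feature fluorescence intensity (arbitrary units) on an Axon 4000B scanner.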

| Sequence | binding signal |
| --- | --- |
| CAGGAATTGAACTATTAAGATCCATTATGTTGCTCTAAAACGGAGTCACCTAGTGCAG | 3310 fluorescence intensity (a.u.) |
| AATAACCACGTATATATAACTTCTAACCCTAGTTAACAACCGGAGTCACCTAGTGCAG | 3310 fluorescence intensity (a.u.) |
| GGAAGCGCCAGCCAGCGCTCGCCGTTGTCACCTGTCACACCGGAGTCACCTAGTGCAG | 3480 fluorescence intensity (a.u.) |
| CGACTGAAGACTTGGACACGGTCAGTCTTTCTGCCGTGTTCGGAGTCACCTAGTGCAG | 5080 fluorescence intensity (a.u.) |
| CTCCTTGTCCACGTGGCGGCCTCCGATTCGCTGCCACCTCCGGAGTCACCTAGTGCAG | 23900 fluorescence intensity (a.u.) |
| CTATTTGTGTCTTGTGTACTTCAACGTCTTCCTCTTATGACGGAGTCACCTAGTGCAG | 3680 fluorescence intensity (a.u.) |
| TGATGTTCTTACTGGTGGTGCTGATGACAATACTGAACAGCGGAGTCACCTAGTGCAG | 3840 fluorescence intensity (a.u.) |
| CGATGGCTGCCACTGCCAACGTCAAGCTCCTCTCCGACGGCGGAGTCACCTAGTGCAG | 3850 fluorescence intensity (a.u.) |
| CTACTATACCTCCGTGCGTACCACATACTGTATGTAGACTCGGAGTCACCTAGTGCAG | 4130 fluorescence intensity (a.u.) |
| TGCAGCGCCCTCAGCGTTTTGCGCTGCCGTGGCCATCACGCGGAGTCACCTAGTGCAG | 4300 fluorescence intensity (a.u.) |
| TTCTCTACCAGCGGCAGCGGCGGCTGGTAGGGAGGAGGAGCGGAGTCACCTAGTGCAG | 4860 fluorescence intensity (a.u.) |
| AAAGTAGTTTTACACGTAAATCGGGCGCTGACGTTATCAGCGGAGTCACCTAGTGCAG | 5310 fluorescence intensity (a.u.) |
| ATGAGTGTGAGTGTGGCATGCGTGCATGTGTAATAGTAAACGGAGTCACCTAGTGCAG | 3480 fluorescence intensity (a.u.) |
| TGCTATGCTATGGCAAGAACATCTTGAGCCATGACATCATCGGAGTCACCTAGTGCAG | 4390 fluorescence intensity (a.u.) |
| CCTAAAATACATGACCAGCCCACACAGGACTTAACCCACACGGAGTCACCTAGTGCAG | 3230 fluorescence intensity (a.u.) |
| CCATTCATGCCCGTGATATCCTGGCTCCACGAGCTCTGCTCGGAGTCACCTAGTGCAG | 59000 fluorescence intensity (a.u.) |
| TCTTGACATCCGGAATCATCACGCTCTTCCCAATCGAGGTCGGAGTCACCTAGTGCAG | 3680 fluorescence intensity (a.u.) |
| GAGTGGAGAAGGCGCGCCACCGTCGCTAGAGCCGATGCTGCGGAGTCACCTAGTGCAG | 47700 fluorescence intensity (a.u.) |
| ACCTAAACGAGCCAACACGCACGCTCATCGCATCTTTGCGCGGAGTCACCTAGTGCAG | 3810 fluorescence intensity (a.u.) |
| TTGTTCTGTCGATCCATCGGTATCCTGGTCAATTGGCAAGCGGAGTCACCTAGTGCAG | 3160 fluorescence intensity (a.u.) |
| TTAATAATAGCCATGTGCGTCATTAGACGGTAGTACGATCCGGAGTCACCTAGTGCAG | 5910 fluorescence intensity (a.u.) |

| Sequence | binding signal |
| --- | --- |
| CCGAGTGACGATGCAGCTGAGTCGGAGCGCAGCACGACTTCGGAGTCACCTAGTGCAG | 4290 fluorescence intensity (a.u.) |
| ATATTCGTCTCTATCGCTTAAGGCGGTTAGTTGCGTGTCACGGAGTCACCTAGTGCAG | 3930 fluorescence intensity (a.u.) |
| ACCGAGTCCACGGAGCAGTGAGAGAGCCAGGCAGCCAGTGCGGAGTCACCTAGTGCAG | 3960 fluorescence intensity (a.u.) |
| TGGACCTGAACCGAACCACTAAGTAGTAGTACGTGTGAGGCGGAGTCACCTAGTGCAG | 41100 fluorescence intensity (a.u.) |
| GCATGCTCTTCTGATCTGTAATCTCAGGCTCTATTACTCTCGGAGTCACCTAGTGCAG | 3450 fluorescence intensity (a.u.) |
| TACAGTATGTTGTGGAAGGCCTTTGAATTATATTGCATTACGGAGTCACCTAGTGCAG | 49000 fluorescence intensity (a.u.) |
| AGTGGAAGCAGGTCTTTTACTGATCGATCAAGGTCTGATGCGGAGTCACCTAGTGCAG | 16800 fluorescence intensity (a.u.) |
| TTTTCTATAAATTTAGTCAAATATAACAAAGTTTGATTAGCGGAGTCACCTAGTGCAG | 42600 fluorescence intensity (a.u.) |
| CGCCAGCCACCTCCGGCGCCGTTCGCCAGCCACCACGCGCCGGAGTCACCTAGTGCAG | 37900 fluorescence intensity (a.u.) |
| ATTATTCATAAGCTGAATATTCTTATTCATACATTCGGATCGGAGTCACCTAGTGCAG | 6460 fluorescence intensity (a.u.) |
| CTGCACTACGCCGCAGACGAACTGACGTGGTCGTATAAAACGGAGTCACCTAGTGCAG | 5790 fluorescence intensity (a.u.) |
| GGTTGTTCTAACAAATTGTTTATAAAACAATTTGATTTTGCGGAGTCACCTAGTGCAG | 3570 fluorescence intensity (a.u.) |
| CCGGGGTGTCAGAAATCCAGGCCCACCCGTCAGCGACGCGCGGAGTCACCTAGTGCAG | 4130 fluorescence intensity (a.u.) |
| TCCCTCCTCCCCGTCGTCACAAGCCACGTCATCGATCCGCCGGAGTCACCTAGTGCAG | 40000 fluorescence intensity (a.u.) |
| ATTTGGGATGTCTTTATCTCATCCAATTAATCCACGGATACGGAGTCACCTAGTGCAG | 49200 fluorescence intensity (a.u.) |
| TACTATAGACTAGCAAATGCCAAATGACAAATTGCCAAGTCGGAGTCACCTAGTGCAG | 15800 fluorescence intensity (a.u.) |
| TCACCACCTCACTCCACTAACCAGAGAGAGAACGCAGCTACGGAGTCACCTAGTGCAG | 21000 fluorescence intensity (a.u.) |
| ATGACGATGGTTAATCCAAATAACATATTGGCCCGGGTTCCGGAGTCACCTAGTGCAG | 49900 fluorescence intensity (a.u.) |
| AGATCTGCACAACCATAACGGCTAAAGAGGAGATACCAAACGGAGTCACCTAGTGCAG | 65500 fluorescence intensity (a.u.) |
| TAGTTATAAAGCACTGTAATTTTAGTTATAAATACAACATCGGAGTCACCTAGTGCAG | 3260 fluorescence intensity (a.u.) |
| TGTATTTGCTACCGTTTTCCAATATGTACCGTCATGTTTCCGGAGTCACCTAGTGCAG | 3920 fluorescence intensity (a.u.) |
